Calls of active or inactive are those of the source. How the source made its calls: active means hit-call score of the fitted dose curve at least 0.9, where 1 is the maximum; inactive means score below 0.9.
Experiment: BSK_3C_Vis: BioMAP Diversity Plus: 3C Assay for Morphology Visualization (AID 2283025);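 further: fitted both ways so gain or loss versus DMSO counts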;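 on AC50: cells imaged 24 h after dosing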
Conditions: primary human endothelial cells (HUVEC)
Outline: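 HUVEC, 3C system; light microscopy of morphology at 24 h post-dose. Bidirectional fit vs DMSO baseline. Secondary readout, background-control function.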

SMILES | outcome | AC50
COCCOc1cc2cc(C(=O)NC3CCN(C(C)C)CC3)n(CC(=O)Nc3ccc(Cl)cn3)c2cn1 | inactive | –
CCc1cc(SCc2sc(-c3ccc(C(F)(F)F)cc3)nc2CN2CCN(c3ccc(OC)cc3)CC2)ccc1OCC(=O)O | – | 14.5 µM (active)
CCCCCCCCO | inactive | –
CC(C)CCCCCCOC(=O)c1ccc(C(=O)OCCCCCCC(C)C)c(C(=O)OCCCCCCC(C)C)c1 | inactive | –
Nc1nc2ncc(CNc3ccc(C(=O)N[C@@H](CCC(=O)O)C(=O)O)cc3)nc2c(=O)[nH]1 | inactive | –
Cn1c(=O)cc(Oc2ccc(F)cc2F)c2cnc(NCC(C)(C)O)nc21 | inactive | –
CC(=O)OCCC(C)C | inactive | –
COC(=O)CC(=O)OC | inactive | –
Cc1c(-c2cccnc2)c2ccccc2n1CCCCC(=O)O | inactive | –
Nc1cccc(N)c1 | inactive | –
CC[C@H](C)C(=O)O[C@H]1C[C@@H](C)C=C2C=C[C@H](C)[C@H](CC[C@@H]3C[C@@H](O)CC(=O)O3)[C@H]21 | – | 28.3 µM (active)
COC(=O)c1ccccc1O | inactive | –
CC[C@H]1OC(=O)[C@H](C)[C@@H](O[C@H]2C[C@@](C)(OC)[C@@H](O)[C@H](C)O2)[C@H](C)[C@@H](O[C@@H]2O[C@H](C)C[C@H](N(C)C)[C@H]2O)[C@](C)(O)C[C@@H](C)C(=O)[C@H](C)[C@@H](O)[C@]1(C)O | inactive | –
